Measured values taken from the supplement of paper PMC9950053.
Where a name gives a salt, the structure may show the parent alone.

Tested on: Danio rerio larvae (5 dpf)
Assay: combined optomotor response (time in upper well half, down vs up moving lines, periods 7-14) minus DMSO control (percentage points); higher = stronger optomotor response than DMSO larvae
Conditions: 10 µM; exposure time: 3 h pre-incubation + 3 h imaging
Description: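 Wild-type 5 dpf zebrafish larvae (n=48 per drug, 96-well plates, 28.5 °C) were exposed to Tocris FDA-approved library compounds at 10 µM (0.1% DMSO) for 3 h before and 3 h during imaging. Images were taken every 6 s during visual and acoustic stimuli, and larvae were tracked with Z-LaP Tracker. Each measure is the treated-group mean minus the DMSO control mean (n=844), in percentage points. This mapping covers compounds with 5-character plate codes.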

SMILES | combined optomotor response
CNS(=O)(=O)Cc1ccc2[nH]cc(CCN(C)C)c2c1 [Sumatriptan succinate] | -0.931
CN(C)CCc1c[nH]c2ccc(C[C@H]3COC(=O)N3)cc12 [Zolmitriptan] | 5.82
OC(c1cc(C(F)(F)F)nc2c(C(F)(F)F)cccc12)C1CCCCN1 (stereo unspecified) [Mefloquine hydrochloride] | -2.6
COc1cc([C@@H]2c3cc4c(cc3[C@@H](O[C@@H]3O[C@@H]5CO[C@@H](C)O[C@H]5[C@H](O)[C@H]3O)[C@H]3COC(=O)[C@H]23)OCO4)cc(OC)c1O [Etoposide] | 4.51
O=C(O)C[C@H](O)C[C@H](O)/C=C/c1c(C2CC2)nc2ccccc2c1-c1ccc(F)cc1 [Pitavastatin calcium] | 8.14
COCCc1ccc(OCC(O)CNC(C)C)cc1 (stereo unspecified) [Metoprolol tartrate] | 1.91
Cc1cc2c(s1)Nc1ccccc1N=C2N1CCN(C)CC1 [Olanzapine] | 8.87
CCCc1nn(C)c2c(=O)[nH]c(-c3cc(S(=O)(=O)N4CCN(C)CC4)ccc3OCC)nc12 [Sildenafil citrate] | -0.855
OCc1cc(C(O)CNCCCCCCOCCCCc2ccccc2)ccc1O (stereo unspecified) [Salmeterol xinafoate] | 0.619
C#CCN[C@@H]1CCc2ccccc21 [Rasagiline mesylate] | 6.3
CCCC1O[C@@H]2C[C@H]3[C@@H]4CCC5=CC(=O)C=C[C@]5(C)[C@H]4[C@@H](O)C[C@]3(C)[C@]2(C(=O)CO)O1 (stereo partly specified) [Budesonide] | 2.27
COc1ccccc1Oc1c(NS(=O)(=O)c2ccc(C(C)(C)C)cc2)nc(-c2ncccn2)nc1OCCO [Bosentan] | 1.31
COc1cc2nccc(Oc3ccc(NC(=O)C4(C(=O)Nc5ccc(F)cc5)CC4)cc3)c2cc1OC | 0.162
COc1cc(N)c(Cl)cc1C(=O)NC1CCN(CCCOc2ccc(F)cc2)CC1OC (stereo unspecified) [Cisapride] | 4.72
CN[C@H]1CC[C@@H](c2ccc(Cl)c(Cl)c2)c2ccccc21 [Sertraline hydrochloride] | -6.63
CC(C)COCC(CN(Cc1ccccc1)c1ccccc1)N1CCCC1 (stereo unspecified) [Bepridil hydrochloride] | 8.48
CNCc1ccc(-c2[nH]c3cc(F)cc4c3c2CCNC4=O)cc1 [Rucaparib camsylate] | 4.21
CCCCCCCN(CC)CCCC(O)c1ccc(NS(C)(=O)=O)cc1 (stereo unspecified) [Ibutilide hemifumarate] | 5.81

SMILES | combined optomotor response
CC(=O)Nc1ccc(O)cc1 [Acetaminophen] | 0.558
CNC(=O)c1cc(Oc2ccc(NC(=O)Nc3ccc(Cl)c(C(F)(F)F)c3)cc2)ccn1 [Sorafenib] | -1.64
O=C1CCc2ccc(OCCCCN3CCN(c4cccc(Cl)c4Cl)CC3)cc2N1 [Aripiprazole] | 1.74
C[C@H]1O[C@H](O[C@H]2[C@H](O)[C@@H](O)[C@@H](O[C@H]3[C@H](O)[C@@H](O)C(O)O[C@@H]3CO)O[C@@H]2CO)[C@H](O)[C@@H](O)[C@@H]1N[C@H]1C=C(CO)[C@@H](O)[C@H](O)[C@H]1O (stereo partly specified) [Acarbose] | 3.82
CC(=O)Oc1cc2c(s1)CCN(C(C(=O)C1CC1)c1ccccc1F)C2 (stereo unspecified) [Prasugrel] | 6.75
N#Cc1ccc2[nH]cc(CCCCN3CCN(c4ccc5oc(C(N)=O)cc5c4)CC3)c2c1 [Vilazodone hydrochloride] | -6.69
CN(C)C(=N)NC(=N)N [Metformin hydrochloride] | 8.63
Clc1ccc2nsnc2c1NC1=NCCN1 [Tizanidine hydrochloride] | 1.65
CC(C)OC(=O)C(C)(C)Oc1ccc(C(=O)c2ccc(Cl)cc2)cc1 [Fenofibrate] | 2.45
COc1ccccc1OCC(O)CN1CCN(CC(=O)Nc2c(C)cccc2C)CC1 (stereo unspecified) [Ranolazine dihydrochloride] | 10.9
CC(C)(C(=O)O)c1ccc(C(O)CCCN2CCC(C(O)(c3ccccc3)c3ccccc3)CC2)cc1 (stereo unspecified) [Fexofenadine hydrochloride] | 3.85
CCc1nc(N)nc(N)c1-c1ccc(Cl)cc1 [Pyrimethamine] | 7.22
OCCN1C[C@H](O)[C@@H](O)[C@H](O)[C@H]1CO [Miglitol] | 5.48
NC(=O)OCC(COC(N)=O)c1ccccc1 [Felbamate] | -0.92
NS(=O)(=O)c1cc2c(cc1Cl)NC(C1CC3C=CC1C3)NS2(=O)=O (stereo unspecified) [Cyclothiazide] | 0.296
N#C[C@@H]1C[C@@H]2C[C@@H]2N1C(=O)[C@@H](N)C12CC3CC(CC(O)(C3)C1)C2 [Saxagliptin hydrochloride] | -2.67
CC[C@H]1OC(=O)[C@H](C)[C@@H](O[C@H]2C[C@@](C)(OC)[C@@H](O)[C@H](C)O2)[C@H](C)[C@@H](O[C@@H]2O[C@H](C)C[C@H](N(C)C)[C@H]2O)[C@](C)(O)C[C@@H](C)CN(C)[C@H](C)[C@@H](O)[C@]1(C)O [Azithromycin] | -4.55
O=c1n(CCCN2CCN(c3cccc(Cl)c3)CC2)nc2ccccn12 [Trazodone hydrochloride] | 2.35
